Measured values: PubChem BioAssay (EPA / NIEHS)
“And” between values parts separate entries of the source, which are not always exact repeats. Identical values can stand only once. The source holds several records for some structures; these can differ, active in one and inactive in another. The source made the active and inactive calls. The calls were made as follows: active = hit-call score of the fitted dose curve at least 0.9, where 1 is the maximum; inactive = score below 0.9.

read-out: Monokine induced gamma interferon (MIG), CXCL9 (gene 4283); experiment: BSK_SAg_MIG: BioMAP Diversity Plus: SAg Assay for Monokine induced gamma interferon (MIG) Biomarker Activity (AID 2283092); conditions: primary human HUVEC with PBMC; actives raise or lower the signal
Procedure: BSK_SAg is a cell-based, multiplexed-readout assay that uses umbilical vein endothelium and peripheral blood mononuclear cells, a human vascular primary cell co-culture, with measurements taken at 24 hours after chemical dosing in a 96-well plate.BSK_SAg_MIG is an assay component measured in the BSK_SAg assay. It measures MIG antibody related to regulation of gene expression using ELISA technology.Data from the assay component BSK_SAg_MIG was analyzed into 1 assay endpoint. This assay endpoint, BSK_SAg_MIG, was analyzed with bidirectional fitting relative to DMSO as the negative control and baseline of activity. Using a type of binding reporter, gain or loss-of-signal activity can be used to understand changes in the signaling as they relate to the gene CXCL9. Furthermore, this assay endpoint can be referred to as a primary readout, because this assay has produced multiple assay endpoints where this one serves a signaling function. To generalize the intended target to other relatable targets, this assay endpoint is annotated to the cytokine intended target family, where the subfamily is chemotactic factor.
The levels of cell surface (or secreted, indicated by the prefix "s") biomarker endpoints were measured by ELISA. Overt cytotoxicity to cells in confluent adherent cultures (all systems other than the BT system) was assessed by measuring total protein levels using sulforhodamine B (SRB) staining in parallel cultures at the time of biomarker measurements, indicated as SRB endpoints. For proliferation assays for adherent cell types, individual cell types are cultured at sub-confluence and relative cell numbers quantified by SRB staining at time points optimized for each system (48 h: 3C and CASM3C systems; 72 h: BT and HDF3CGF systems; 96 h: SAg system). SRB was performed by staining cells with 0.1% SRB after fixation with 10% TCA and reading wells at 560 nm.Viability and proliferation of PBMC (T cells) was quantified by Alamar Blue reduction for the SAg and BT systems. For PBMC viability (referred to as PBMC Cytotoxicity within the assay endpoint names), cells were plated (75,000/well in a 96-well plate) and then chemical samples added for 1 h before addition of activators, SEB and TSST-1 (20 ng/mL final concentration each). Cells were incubated for 90 h. Then, Alamar Blue (20 uL/well) (Invitrogen, Cat DAL1100) was added for 6 h, and the plates were read with a fluorescence microplate reader at 546/580 nm (excitation/emission). For PBMC proliferation, cells were plated and activated as above but incubated for only 16 h prior to addition of Alamar Blue. Plates were read after 6 h.

**Q.** How did the outcome turn out when CC1=C2C[C@H]3[C@@H](CC=C4C[C@@H](O)CC[C@@]43C)[C@@H]2CC[C@]12O[C@@H]1C[C@H](C)CN[C@H]1[C@H]2C was run?
**A.** inactive

**Q.** Which AC50 does the source give for CCC(=O)O[C@H]1CC[C@H]2[C@@H]3CCC4=CC(=O)CC[C@]4(C)[C@H]3CC[C@]12C here?
**A.** 35.7 µM (active)

**Q.** How did the outcome turn out when Nc1ccc(-c2ccc(N)cc2)cc1 was run?
**A.** inactive

**Q.** Which outcome does the source give for Cc1ccc(O)c(C)c1 here?
**A.** inactive

**Q.** For C=CC(=O)NCNC(=O)C=C, which outcome is on record?
**A.** inactive

**Q.** For CCCCCCCCCC[N+](C)(C)CCCCCCCCCC, which AC50 is on record?
**A.** 3.59 µM (active)

**Q.** How did the outcome turn out when CCCCCCCCOC(=O)c1ccccc1C(=O)OCCCCCCCC was run?
**A.** inactive

**Q.** Which outcome does the source give for ClC1=C(Cl)[C@]2(Cl)[C@@H]3[C@@H]4C[C@@H]([C@H]5O[C@@H]45)[C@@H]3[C@@]1(Cl)C2(Cl)Cl here?
**A.** inactive

**Q.** With O=C(NC(=O)c1cc(F)c(F)cc1Cl)Nc1cc(F)ccc1N1CCC(C(=O)O)CC1 as the compound, how does the outcome read?
**A.** inactive

**Q.** Oc1c(Cl)c(Cl)c(Cl)c(Cl)c1Cl was tested. Which AC50 did it give?
**A.** 34.8 µM (active)

**Q.** What about the outcome of the same compound?
**A.** inactive

**Q.** For Cc1cccc([N+](=O)[O-])c1, which outcome is on record?
**A.** inactive

**Q.** How did the outcome turn out when O=S(=O)(O)C(F)(F)C(F)(F)C(F)(F)C(F)(F)F was run?
**A.** inactive

**Q.** With Cc1cccc(C)c1N as the compound, how does the outcome read?
**A.** inactive

**Q.** For Cc1ccccc1[N+](=O)[O-], which outcome is on record?
**A.** inactive

**Q.** How did the AC50 turn out when CO/C=C(/C(=O)OC)c1ccccc1COc1cccc(C(F)(F)F)n1 was run?
**A.** 26.5 µM (active)

**Q.** With Cc1cc(-c2ccc(N)c(C)c2)ccc1N as the compound, how does the outcome read?
**A.** inactive

**Q.** How did the outcome turn out when CCOCCOC(C)=O was run?
**A.** inactive

**Q.** How did the outcome turn out when Cc1cc(O)ccc1Cl was run?
**A.** inactive

**Q.** Which outcome does the source give for O=C(N[C@H]1CN2CCC1CC2)c1cc2ccoc2cn1 here?
**A.** inactive

**Q.** With CCCN(CCC)N=O as the compound, how does the outcome read?
**A.** inactive

**Q.** With COc1ccc(O)c(C(C)(C)C)c1 as the compound, how does the outcome read?
**A.** inactive

**Q.** How did the outcome turn out when Sc1ccccc1 was run?
**A.** inactive

**Q.** With COS(=O)(=O)OC as the compound, how does the outcome read?
**A.** inactive

**Q.** How did the outcome turn out when C1CC2OC2CC1C1CO1 (stereo not given) was run?
**A.** inactive

**Q.** With Cc1cc2c3c(c1)C(c1ccccc1)=N[C@@H](NC(=O)c1ccncc1)C(=O)N3CC2 as the compound, how does the outcome read?
**A.** inactive

**Q.** For CN(C)CCO, which outcome is on record?
**A.** inactive

**Q.** Which outcome does the source give for N#Cc1ccc(N(CC(N)=O)CC(F)(F)F)cc1C(F)(F)F here?
**A.** inactive

**Q.** With Cc1ccccc1CO[C@@H]1C[C@@]2(C(C)C)CC[C@]1(C)O2 as the compound, how does the outcome read?
**A.** inactive

**Q.** For O=S(=O)(O)C(F)(F)C(F)(F)C(F)(F)C(F)(F)C(F)(F)C(F)(F)F, which outcome is on record?
**A.** inactive

**Q.** With c1cc2ccc3cccc4ccc(c1)c2c34 as the compound, how does the outcome read?
**A.** inactive

**Q.** CC#Cc1cc(C)nc(Nc2ccccc2)n1 was tested. Which outcome did it give?
**A.** inactive

**Q.** For Nn1cnnc1, which outcome is on record?
**A.** inactive

**Q.** With Clc1ccc(C(Cl)(Cl)Cl)cc1 as the compound, how does the outcome read?
**A.** inactive

**Q.** Which outcome does the source give for Clc1ccc(Cl)cc1 here?
**A.** inactive

**Q.** Which outcome does the source give for Cc1ccccc1O here?
**A.** inactive

**Q.** How did the outcome turn out when C=CC(N)=O was run?
**A.** inactive

**Q.** O=C(O)C(F)(F)C(F)(F)C(F)(F)C(F)(F)C(F)(F)C(F)(F)C(F)(F)C(F)(F)C(F)(F)F was tested. Which AC50 did it give?
**A.** 33.7 µM (active) and 54.9 µM (active) and 53.5 µM (active)

**Q.** How did the outcome turn out when CCC(C)(c1ccc(O)cc1)c1ccc(O)cc1 was run?
**A.** inactive

**Q.** For CCC(C)c1cc([N+](=O)[O-])cc([N+](=O)[O-])c1O (stereo not given), which AC50 is on record?
**A.** 31.7 µM (active)
